This is a sample that favours compounds with a hit; in the whole collection about 12% have one here.
Sfp PPTase inh – Sfp phosphopantetheinyl transferase inhibition; Potency, µM, for the others: largest response in the series, negative = inhibition, usual class: inhibitors; actives 3.5% (n = 310,000); Q9F4F7; Biochemical Sfp PPTase activity, qHTS; AID 1490;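 further: the enzyme is Sfp with the accession as filed and its product quenches rhodamine fluorescence; 0% = enzyme reaction without inhibitor and -100% = no enzyme wells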
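Sfp 15 nM + cpd, 15 min RT; start w/ rhodamine-CoA 5 uM, BHQ-2-YbbR 12.5 uM (final); 50 mM Hepes pH 7.6, 10 mM MgCl2, 0.01% NP-40, 0.01% BSA; read 525/598 nm at 0 and 30 min.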
HP1b binding inh – inhibitors of HP1-beta chromodomain binding to methylated histone tails | P83916 | AlphaScreen HP1-beta / biotin-H3K9me3 peptide binding | Potency, µM (top dose mostly 114 µM), for inactives: at the top dose activity change, negative = inhibition, hits mostly inhibitors | actives 0.56% (n = 390,000); further: nearly all actives have a fitted effect of over 70% in size
Target sequence (P83916 whole entry, looked up): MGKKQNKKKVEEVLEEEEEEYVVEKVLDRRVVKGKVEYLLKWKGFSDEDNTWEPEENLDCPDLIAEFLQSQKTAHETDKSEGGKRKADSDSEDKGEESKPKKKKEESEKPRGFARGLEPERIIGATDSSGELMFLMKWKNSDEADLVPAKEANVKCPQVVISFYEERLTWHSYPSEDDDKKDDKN
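AlphaScreen: HP1-beta (50 nM) preformed 30 min with biotin-H3(1-18)K9me3 peptide (50 nM) in PBS pH 7.4, 0.01% Tween-20. Compound added for 30 min at RT, then streptavidin donor/nickel chelate acceptor beads (10 ug/mL) for 30 min.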
L3MBTL1 inh – inhibitors of human L3MBTL1. Potency, µM (series often up to 57.1 µM), for inactives: at the top dose activity, negative = inhibition, actives largely listed as inhibitors. AlphaScreen L3MBTL1–H3K9me1 peptide binding. actives 0.66% (n = 230,000); further: on the % scale 0 is the no-effect control and ±100 the full control effect; nearly all actives have a fitted effect of over 60% in size
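Read-out is AlphaScreen signal from streptavidin donor and nickel chelate acceptor beads (10 ug/mL final each) bridging L3MBTL1 (50 nM) and biotinylated K9-monomethylated H3(1-15) peptide (75 nM), after 30 min compound exposure at room temperature.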
JMJD2A Tudor – inhibitors of human JMJD2A Tudor domain; AID 504339; Potency, µM (doses to about 114 µM), for inactives: at the highest dose activity change, negative = inhibition, usual class: inhibitors; O75164; actives 4.4% (n = 390,000); AlphaScreen JMJD2A-Tudor / H3K4me3 peptide binding; further: on the % scale 0 is the no-effect control and ±100 the full control effect; nearly all actives have a fitted effect of over 50% in size
BAZ2B block – inhibitors of human BAZ2B bromodomain; Q9UIF8; AlphaScreen BAZ2B-H3K14Ac peptide displacement; Potency, µM (doses to about 114 µM), inactives show at the top dose activity change, negative = inhibition, actives largely listed as inhibitors; actives 4.4% (n = 360,000); further: on the % scale 0 is the no-effect control and ±100 the full control effect; nearly all actives have a fitted effect of over 60% in size
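AlphaScreen luminescence quantifies BAZ2B engagement of H3K14Ac peptide; the protein and biotinylated peptide are both at 50 nM final, buffer PBS pH 7.4 with 0.01% Tween-20, all steps at room temperature.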
G9a block – inhibitors of human histone lysine methyltransferase G9a; Potency, µM (doses to about 102 µM), for the others: at the top dose activity, negative = inhibition, usual class: inhibitors; actives 8.8% (n = 350,000); AID 504332; G9a H3K9 monomethylation, AlphaScreen, 2 h; further: on the % scale 0 is the no-effect control and ±100 the full control effect; nearly all actives have a fitted effect of over 75% in size
Target sequence (Q96KQ7 913-1193 limits assumed): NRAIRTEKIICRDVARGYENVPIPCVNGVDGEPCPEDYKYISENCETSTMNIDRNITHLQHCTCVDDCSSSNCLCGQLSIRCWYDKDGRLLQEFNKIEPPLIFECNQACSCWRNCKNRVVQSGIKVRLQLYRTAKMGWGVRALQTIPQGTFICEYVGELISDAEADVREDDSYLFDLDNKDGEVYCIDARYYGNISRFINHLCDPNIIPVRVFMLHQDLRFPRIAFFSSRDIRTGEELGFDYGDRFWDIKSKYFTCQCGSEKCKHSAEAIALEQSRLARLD
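Compounds were preincubated with 20 nM G9a for 15 min, after which biotinylated H3K9 peptide (500 nM) and SAM (20 uM) started a 2 h room-temperature reaction. Monomethylated product was quantified by antibody-based AlphaScreen chemiluminescence.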
* marks the source's active call; other numbers are inactive results; ? = inconclusive; · = no result shown; [ ] = dose if it differs, or a comment. The call rests on the fitted dose curve; in most records, active means well fitted curve in the direction sought with a large enough effect; inconclusive means small, poorly fitted or top-dose-only effect, or another doubt; inactive means no such curve, though single readings can be large; an effect the other way counts as inactive or inconclusive. Potency means the concentration at half of the fitted maximal effect.

SMILES	Sfp PPTase inh	HP1b binding inh	L3MBTL1 inh	JMJD2A Tudor	BAZ2B block	G9a block
COc1cc(C(=S)N2CCOCC2)ccc1OC(=O)c1ccccc1	-3.1%	12.8%	·	-9.8%	-26.4%	39.8µM*
O=S(=O)(c1cccc2cnccc12)N1CCCNCC1	-6.0%	4.8%	2.5%	89.1µM*	3.8%	?
O=C(O)c1ccc(N2CC3CC(C2)c2cccc(=O)n2C3)c(NC(=S)Nc2ccc(Cl)cc2Cl)c1 (centres undefined)	50.1µM*	?	·	-29.7%	0.7%	10µM*
NC(=O)C1CCN(CC(=O)Nc2cc(S(=O)(=O)N3CCOCC3)ccc2N2CCCC2)CC1	·	19.7%	0.6%	-7.4%	-1.4%	20µM*
CS(=O)(=O)Nc1ccc([N+](=O)[O-])cc1OC1CCCCC1	3.3%	·	·	·	·	24.6%[59 µM]
COc1ccccc1NC(=S)NNC(=O)c1nn(C)c(C)c1Br	1.6%	-2.3%	17.3%	-19.9%	-2.2%	11.2µM*
O=C1C2C(C(=O)N1/N=C/c1ccc(N3CCCCC3)o1)C1C=CC2C12CC2 (centres undefined)	1µM*	-2.7%	-5.3%	-23.2%	-29.6%	?
CCOc1ccc(N(CC(=O)NCc2ccc(C)cc2)S(=O)(=O)c2c(C)noc2C)cc1	·	11.0%	·	-11.7%	·	1.5%[59 µM]
CSc1nc(-c2ccco2)nn1C(=O)c1ccc(C)cc1	?	61.7%	6.9%	20.4%	8.0%	44.7µM*
CCOc1ccccc1/C=N/n1c(COc2ccccc2)n[nH]c1=S	35.5µM*	-3.7%	·	?	?	14.1µM*
COc1cc(=O)[nH]c(SCC(=O)Nc2nc3c(s2)CCCC3)n1	17.1%	-5.2%	·	31.6µM*	1.7%	8.7%[59 µM]
CC(=O)NC(NC(=S)Nc1ccccc1Br)C(Cl)(Cl)Cl (centres undefined)	-4.0%	-4.3%	·	-2.8%	8.7%	28.2µM*
FC(F)(F)c1cccc(NC(=S)Nc2cccc(NC(=S)Nc3cccc(C(F)(F)F)c3)n2)c1	20µM*	?	?	?	?	·
Clc1ccc(N2CCN(Cc3c[nH]c4ncccc34)CC2)cc1	-8.1%	11.9%	-7.0%	?	5.9%	-29.1%[59 µM]
CCCN(CCC)C(=O)C1CCN(c2cc(C)nc3c(-c4ccc(Cl)cc4)c(C)nn23)CC1	·	94.5%	·	31.0%	14.3%	24.4%[59 µM]
COc1cc2c(cc1OC)CN(CCOc1ccc(Br)cc1)CC2	-3.9%	24.2%	·	-25.4%	-24.3%	-19.4%
COCc1nnc(NC(=O)CCS(=O)(=O)c2ccccc2)s1	?	?	·	-9.2%	?	44.7µM*
Nc1ncnc2c1nc(Sc1ccc(Cl)cc1)n2[C@H]1O[C@@H]2COP(=O)(O)O[C@H]2[C@@H]1O	·	·	·	·	·	24.3%[12.7 µM]
CN(C)CCCn1c(SCC(=O)N2c3ccccc3Sc3ccccc32)nc2ccccc2c1=O	?	?	-4.6%	?	?	39.8µM*
O=C(Cn1nc(C(F)F)cc1C(F)F)NNC(=S)Nc1ccc(F)cc1	14.4%	13.9%	·	-9.7%	9.5%	?
Cn1c(=O)[nH]c(=O)c2[nH]cnc21	-20.0%	·	·	·	·	5.7%[2.33 µM]
COc1cc(=O)n2c(-c3ccccc3)csc2n1	3.2%	62.4%	0.8%	-3.8%[11.4 µM]	-7.2%	-15.2%[59 µM]
Cc1ccc(CNC(=O)C2c3ccccc3C(=O)N(C)C2c2c[nH]c3ccccc23)o1 (centres undefined)	50.1µM*	-4.2%	·	-32.0%	?	?
Oc1c(Cl)cc(CN2CCOCC2)c2cccnc12	·	-25.5%	?	11.2µM*	7.94µM*	-0.6%[2.33 µM]
CN(Cc1nccs1)c1ncnc2ccc(-c3ccc4c(c3)OCO4)cc12	·	·	·	79.4µM*	·	·
SMILES	Sfp PPTase inh	HP1b binding inh	L3MBTL1 inh	JMJD2A Tudor	BAZ2B block	G9a block
COc1cccc(NS(=O)(=O)c2ccc3[nH]cc(C(=O)NCCc4ccccc4)c(=O)c3c2)c1	·	8.9%	·	-24.0%	·	-16.4%[59 µM]
CCOC(=O)N1CCN(Cc2nc3cc(NC(=O)c4ccccc4Cl)ccc3n2C(C)C)CC1	·	42.9%	·	-9.9%	-11.4%	-1.1%[59 µM]
CN(C(=O)CC1C(=O)NCCN1CC(c1ccccc1)c1ccccc1)C(C1CC1)C1CC1 (centres undefined)	13.4%	23.6%	-5.0%	-24.1%	-25.4%	?
CC(NC(=O)/C(=C\c1ccco1)NC(=O)c1ccco1)C(=O)O (centres undefined)	-13.3%	41.3%	?	-4.9%	-3.4%	35.5µM*
Cc1c2cnn(-c3ccccc3)c(=O)c2c(C)n1CC(=O)NCc1ccc(Cl)cc1	·	33.4%	·	2.7%	2.6%	5.0%[59 µM]
C=CCc1ccc(OCCOCCNCCCC)c(OC)c1	?	?	·	3.98µM*	50.1µM*	?
O=C(O)c1ccc2c(c1)C(=O)N([C@H](Cc1ccc3ccccc3c1)C(=O)O)C2=O	-11.8%	·	8.7%	?	?	9.8%[12.7 µM]
CCCCCCCCCCCCCCC[C@H](O)[C@H](N)CO	70.8µM*	·	·	·	·	17.4%[59 µM]
Cc1ccc(-c2nc3cnccn3c2Nc2ccc3c(c2)OCCO3)o1	35.5µM*	-27.4%	-13.6%	?	?	10µM*
Cc1cccc(N2CCN(c3nc4ccc(C(=O)c5ccccc5)cc4n4cnnc34)CC2C)c1 (centres undefined)	·	29.0%	·	-11.4%	-19.0%	?
COc1ccc(OC)c2sc(NC(=O)c3ccc(S(=O)(=O)N4CCCC4)cc3)nc12	·	49.6%[57 µM]	·	-6.5%	27.5%	-5.3%[59 µM]
CC1=[N+](C)c2ccc3ccccc3c2C1(C)C	?	-5.0%	-13.6%	?	50.1µM*	8.91µM*
COc1ccccc1CNC(=O)CCC1N=C2c3ccccc3N=C(SCc3ccc(C)cc3C)N2C1=O (centres undefined)	·	22.7%	·	-19.5%	-15.2%	-8.0%[59 µM]
Nc1c(C(=O)Nc2cccc(C(F)(F)F)c2)c2ccccn2c1C(=O)c1ccccc1	·	24.9%	·	-9.1%	11.5%	8.3%[59 µM]
Cn1nc(-c2cccnc2)nc2c(=O)n(C)c(=O)nc1-2	·	15.2%[57 µM]	·	-0.8%[57.1 µM]	·	·
Cc1ccc(NS(=O)(=O)c2cc3c(cc2C)OCC(=O)N3)cc1C	·	·	·	-26.2%	·	·
CCOc1ccc(N2C(=O)CC(NCc3ccc(S(N)(=O)=O)cc3)C2=O)cc1 (centres undefined)	7.8%	-5.8%	·	-17.6%[11.4 µM]	-2.4%	-35.0%
Cc1ccc(/C=C/C(=O)c2c(C)cc(C)[nH]c2=O)cc1	6.2%	-1.4%	-1.0%	-16.8%	5.7%	-4.2%[59 µM]
O=C(OCC#CCSc1nnc(-c2ccc3ccccc3c2)o1)c1cccs1	·	·	·	-0.7%	·	·
COc1ccc(CNC(=O)CCCn2c(=O)c3cccn3c3ccc(F)cc32)cc1OC	·	45.8%	·	3.3%	-11.0%	-7.6%[59 µM]
COc1ccc(C)cc1NC(=O)C(CCSC)NS(=O)(=O)c1ccc2c(c1)oc(=O)n2C (centres undefined)	·	9.6%	·	-19.6%	2.3%	7.9%[59 µM]

Compound activity as filed in PubChem BioAssay.
